Among all 5,500 compounds or so, about 2,000 (36%) were called active. Another 18% or so got no clear call; they are omitted. Cut-off read from the data, not from the text of the source: active = normalized growth mostly below about 0.91 (no sharp cut-off); inconclusive = no clear call, values can overlap the other calls; inactive = mostly above about 0.92. This is one part of the list.
Test: chemical genetic growth profiling, strain panel (AID 1159580);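 note: tested at 20 µM; growth read once vehicle control cultures reached saturation at 30 °C; 1 = growth at the plate median or of vehicle wells; lower values mean less growth of the strain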
Settings: S. cerevisiae deletion strains, growth OD

Measured: normalized growth

CC(=O)OCCCCN1C(=O)c2ccccc2C1=O
inactive: locus YAL013W, strain DEP1, active compounds read low 0.995 | locus YBR229C, strain ROT2, active compounds read low 1 | locus YCL061C, strain MRC1, active compounds read low 0.986 | locus YDL101C, strain DUN1, active compounds read low 1.04 | locus YDL134C, strain PPH21, active compounds read low 1 | locus YDR150W, strain NUM1, active compounds read low 0.988 | locus YEL061C, strain CIN8, active compounds read low 0.995 | locus YGR078C, strain PAC10, active compounds read low 1.01 | locus YHR030C, strain SLT2, active compounds read low 0.943 | locus YHR087W, strain rtc3, active compounds read low 1.01 | locus YJL187C, strain SWE1, active compounds read low 1 | locus YJR043C, strain POL32, active compounds read low 0.997 | locus YJR075W, strain HOC1, active compounds read low 0.977 | locus YKL190W, strain CNB1, active compounds read low 0.999 | locus YLR039C, strain RIC1, active compounds read low 1.02 | locus YLR058C, strain SHM2 (second series), active compounds read low 0.994 | locus YLR085C, strain ARP6, active compounds read low 0.967 | locus YLR262C, strain YPT6, active compounds read low 1.02 | locus YML094W, strain GIM5, active compounds read low 1.05 | locus YMR219W, strain ESC1, active compounds read low 1 | locus YMR263W, strain SAP30, active compounds read low 0.996 | locus YNL153C, strain GIM3, active compounds read low 1.02 | locus YNL298W, strain CLA4 (second series), active compounds read low 0.983 | locus YNL322C, strain KRE1, active compounds read low 1 | locus YNR030W, strain Alg12, active compounds read low 0.995 | locus YOL006C, strain TOP1, active compounds read low 0.993 | locus YPL055C, strain LGE1, active compounds read low 1 | locus YPL241C, strain CIN2, active compounds read low 1.05 | locus YPR135W, strain CTF4, active compounds read low 0.975
